Screening data from PubChem.
IP6K1 inh = Primary qHTS assay for small molecule inhibitors of Inositol hexaphosphate kinase 1 (IP6K1). actives 0.81% (n = 140,000). Inositol hexakisphosphate kinase 1 (Homo sapiens), Q92551. activity change, % (series mostly up to about 58 µM). IP6K1 kinase, ADP-Glo luminescence, 2 h; active compounds read low. AID 1645851, 2021; in the data active means activity change below about -25%
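ADP-Glo luminescence measures ADP made by human IP6K1 during a 2 h RT reaction with ATP/IP6 (mix at 1.3 mM/130 uM); top library doses 57.5 and 19.1 uM final.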
KDM5B inhibitor = Primary screen for KDM5B Histone Demethylases FDH-coupled qHTS | KDM5B demethylase, FDH-coupled NADH fluorescence (FDH is formaldehyde dehydrogenase) | Potency, µM (series often up to 57.7 µM), usual class: inhibitors | Lysine-specific demethylase 5B (Homo sapiens), Q9UGL1 | actives 2.6% (n = 220,000); active means well fitted inhibition curve with a large enough effect; inconclusive means small, poorly fitted or top-dose-only effect; inactive means no such curve, though single readings can be large or run the other way; further: nearly all actives have a fitted effect of over 70% in size
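Inhibition is measured as reduced NADH fluorescence generation from FDH coupling to formaldehyde release. Truncated KDM5BΔAP at 200 nM final acts on H3K4me3 peptide (12.5 µM in substrate mix) in pH 7.5 HEPES buffer with Tween-20, 30 min, room temperature.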
Of the large screens only hits and unclear results are named; the others gave an inactive call. Shown are actives, neighbours in structure and some others; about 2.8% of the full set was active somewhere.

COc1cc(NC(=O)CCn2ccn3nc4c(c3c2=O)CCCC4)cc(OC)c1	none
CCOc1cccc(-c2noc(-c3nnn4c3COC(c3ccc(OC)cc3)C4)n2)c1 (stereo not drawn)	KDM5B inhibitor 17.8µM
CCN(CC)c1ccc(C(=O)NCc2nnc3cc(-c4nc(C)no4)ccn23)cc1	none
COc1cccc(-c2nc(-c3nnn4c3COC(c3ccc(Cl)cc3)C4)no2)c1OC (stereo not drawn)	KDM5B inhibitor 25.1µM
Cc1ccc2nc(C)c(C(=O)OCC(=O)NCC3CCCO3)cc2c1 (stereo not drawn)	none (no result: IP6K1 inh)
OC1(Cn2ccnc2)CCN(c2nccc(-c3cccnc3)n2)CC1	KDM5B inhibitor inconclusive
CC(=O)N1CCC2(CC1)CCN(c1ncccc1C#N)CC2CO (stereo not drawn)	KDM5B inhibitor 32µM
COc1ccc(CNC(=O)Cn2cccc2-c2nc(-c3ccc4c(c3)OCO4)no2)cc1OC	none
CC(=O)Nc1cccc(-c2nc(N3CCOCC3)cc3c2CN(Cc2cnn(C)c2)C3=O)c1	KDM5B inhibitor 28.2µM
CCO[C@H]1CN(C(=O)CCc2ccc(-c3ccc(Cl)cc3)[nH]2)C[C@@H]1O	KDM5B inhibitor 28.2µM
CN(C)C[C@@H]1CN(C)C[C@H]1NC(=O)c1nn(C)c2ccccc12	KDM5B inhibitor 32µM
Cc1ccc(C(=O)NCc2nnc3ccc(-c4ccccc4)nn23)c(C)c1	KDM5B inhibitor 28.2µM
O=S(=O)(Nc1ncnc2sc3c(c12)CCC3)c1cc(F)ccc1F	none (no result: IP6K1 inh)
COc1ccc2cc(C(=O)N3CCc4nn(C)c(=O)n4CC3)[nH]c2c1	KDM5B inhibitor 25µM
CC(C)CC(NC(=O)c1cc2ccccc2s1)C(=O)O (stereo not drawn)	none (no result: IP6K1 inh)
O=C(NCC1(O)CCCNCC1)c1ccc(-n2cnnc2)cc1 (stereo not drawn)	none
C[S+](=O)([O-])c1cccc(-c2ncc3c(n2)OCCN(CC2CC2)C3=O)c1	none
OC1(c2ccc(F)cc2)CCN(c2nccc(-c3ccccn3)n2)CC1	KDM5B inhibitor inconclusive
COCc1nc2nc(-c3ccccc3)c(-c3ccc(OC)cc3)cc2n1C	KDM5B inhibitor 32µM
O=C(NC1CCCN(CCn2nc3n(c2=O)CCCC3)C1)c1cccc(Cl)c1 (stereo not drawn)	none (no result: KDM5B inhibitor)
COCCn1c(=O)c2c(n1Cc1ccccc1)CN(Cc1cccc(C)n1)CC2	KDM5B inhibitor 35µM
Cc1noc(-c2ccn3c(CNC(=O)c4ccc5ccccc5n4)nnc3c2)n1	KDM5B inhibitor 6.31µM
O=C(NCc1nnc2n1C(C(=O)NCc1cccnc1)CC2)c1cccnc1 (stereo not drawn)	none
CCc1cccc(C)c1NC(=O)Cn1nnc(-c2nc(-c3ccccc3F)no2)c1N	none
CCCN1CCC(CC(=O)N2CCCC(N3CCN(c4ccc(F)cc4)CC3)C2)CC1 (stereo not drawn)	none
CC(C)N1CC(C(=O)NCc2cccc(F)c2)NC1=O (stereo not drawn)	none (no result: KDM5B inhibitor)
COc1cc(OC)c(NC(=O)CCc2ncc(-c3ccccc3)o2)cc1Cl	none (no result: IP6K1 inh)
CC(=O)OC(COC1CC2CCC1(C)C2(C)C)C[N+]1(C)CCCCC1 (stereo not drawn)	none (no result: IP6K1 inh)
O=C(CCNC(=O)C1CCCC1)NC1CCCC1	none (no result: IP6K1 inh)
O=C1c2cc(N3CCOCC3)nc(-c3ccccc3F)c2CN1CC(F)(F)F	KDM5B inhibitor 31.6µM
CCNC(=O)N1CCC(c2noc(-c3ccccn3)n2)C1 (stereo not drawn)	none
CCOCC(=O)N1CCC(Nc2cccn3ncnc23)CC1	KDM5B inhibitor 16µM
COc1cccc(-c2cc3c(=O)n(CC(O)c4ccccc4)ccn3n2)c1 (stereo not drawn)	KDM5B inhibitor 28.2µM
Cc1cc(C)cc(NC(=O)CCCc2nc3ccccc3o2)c1	none (no result: IP6K1 inh)
Cc1ccc(CCNc2ncncc2-c2nc(-c3ccccc3)no2)cc1	KDM5B inhibitor 32µM
CCSc1ncc(CN2CCN(c3ccc4nccn4n3)CC2)cn1	KDM5B inhibitor 28µM
CCOC(=O)COc1c(Br)cc(/C=C2/NC(=O)NC2=O)cc1Br	none (no result: IP6K1 inh)
NC(=O)c1cccc(-c2ccc3c(n2)CN(Cc2nc4ccccc4s2)C(=O)CO3)c1	KDM5B inhibitor inconclusive
Cc1ccc(NC(=O)c2cccc(N(C)C)c2)c(C)c1	none (no result: IP6K1 inh)
CC(C)(C)CC(=O)NCC(=O)N1CCN(c2ccccn2)CC1	KDM5B inhibitor 28µM
COc1ccccc1-c1nc(-c2nnn3c2COC(c2ccc(Cl)cc2)C3)no1 (stereo not drawn)	KDM5B inhibitor 14.1µM
O=c1cc(N2CCOCC2)oc2c(-c3ccccc3O)nccc12	none
CC(Sc1ccc(C(F)(F)F)cn1)C(=O)Nc1ccccc1 (stereo not drawn)	none (no result: IP6K1 inh)
CN1C(=O)CCC2(CNC(=O)NCCc3ccccc3)CCCC=C12 (stereo not drawn)	none
CN(C)C[C@@H]1CN(C2CCOCC2)C[C@H]1NC(=O)c1n[nH]c2ccccc12	KDM5B inhibitor 22µM
CCCNC(=O)CCc1cc2cc(OC)ccc2[nH]c1=O	KDM5B inhibitor 32µM
CS(=O)(=O)NCCc1ccc(CC2CCN(C(=O)c3cnccn3)CC2)cc1	none (no result: KDM5B inhibitor)
COc1ccc(CN2CCn3c(nn(-c4ccc([N+](=O)[O-])cc4)c3=O)C2)cc1	KDM5B inhibitor 32µM
O=C(Cc1c(F)cccc1Cl)NCC(=O)N1CCN(c2ccccn2)CC1	KDM5B inhibitor 25µM
COc1cccc(-c2ncc3c(n2)OCCN(CC2CC2)C3=O)c1OC	none
Cc1ccc(-c2cc(C(=O)N3CCOCC3)nn3cnnc23)cc1	none (no result: KDM5B inhibitor)
CCOc1ccc(CNC(=O)Cn2nc(C)c3sc4ccccc4c3c2=O)cc1	none
C=CCNC(=O)c1cc(-c2ccc3c(c2)OCO3)on1	none (no result: IP6K1 inh)
Cn1c(=O)c2[nH]c(CN3CCC(Cc4ccccc4)CC3)nc2n(C)c1=O	none (no result: IP6K1 inh)
O=C(Nc1ccccc1)NC1CCN(Cc2ccc(-c3ccsc3)cc2)C1 (stereo not drawn)	none (no result: KDM5B inhibitor)
COc1ccc(/C=C(\C#N)Sc2ccc(Br)cc2)cc1	none (no result: IP6K1 inh)
CCN(Cc1ccccc1)C(=O)CCC[C@@H]1[C@H]2CCCN3CCC[C@@H](CN1Cc1cccnc1)[C@@H]23	none
CSc1nc(C)cc(C(=O)O)n1	none (no result: IP6K1 inh)
O=C(c1nc(-c2ccc(Cl)cc2Cl)c2ccccn12)N1CCN(c2ncccn2)CC1	KDM5B inhibitor inconclusive
Cc1ccc2c(C)c(CCC(=O)Nc3ccc(F)cc3Cl)c(=O)oc2c1	none (no result: IP6K1 inh)
CN1CCC2(C1)CN(CC1CC1)c1ccc(C(=O)NCCOc3ccccc3)cc12 (stereo not drawn)	KDM5B inhibitor inconclusive
Cc1nc(-c2ccccc2OC2CN(C(=O)c3ccoc3)C2)no1	none
COc1cc(=O)n2c(c1C(=O)Nc1ccc(C)cc1Cl)CCCC2	none
O=C(NCCn1cccn1)C1CCC(=O)N(C2CCCCCC2)C1 (stereo not drawn)	none
CC(C)CNC(=O)c1ccc2c(c1)C1(CCN(C)C1)CN2CC1CCOCC1 (stereo not drawn)	KDM5B inhibitor 35.5µM
Cn1c(N2CCN(C(=O)C[C@H]3NC(=O)c4ccccc4NC3=O)CC2)nc2ccccc21	none
COc1ccccc1-c1cnc(Nc2cccnc2)c2c1CCO2	none
COc1cccc(C(=O)N2CC(Oc3cccc(-c4nc(-c5ccccc5)no4)c3)C2)c1	none
